Hits are enriched below; roughly 2.9% of the tested compounds scored in any of these assays.
POLI inh: blocks human DNA polymerase iota activity | Q9UNA4 | Pol iota fluorescent replication assay, 10 min | Potency, µM (titrated, usually from 115 µM), without a hit: top-dose activity, negative = inhibition, actives largely listed as inhibitors | 390,000 tested, 1% active | AID 588590; also: potency is read from the fitted curve at half-maximal effect
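Pol iota at 10 nM preincubated 15 min with compounds at room temperature; reaction started with fluorescent substrate, 50 nM final. Fluorescence read kinetically at 0 and 10 min; buffer-only wells as negative control.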
POLH inh: inhibitors of human DNA polymerase eta; 390,000 tested, 1.2% active; recombinant Pol eta, fluorescent DNA replication assay; AID 588591; Q9Y253; Potency, µM (top dose mostly 114 µM), inactives show at the highest dose activity change, negative = inhibition, actives largely listed as inhibitors; also: potency is read from the fitted curve at half-maximal effect; % is scaled to controls: 0 for no effect and ±100 for the full control effect
Target sequence (Q9Y253 whole entry, looked up): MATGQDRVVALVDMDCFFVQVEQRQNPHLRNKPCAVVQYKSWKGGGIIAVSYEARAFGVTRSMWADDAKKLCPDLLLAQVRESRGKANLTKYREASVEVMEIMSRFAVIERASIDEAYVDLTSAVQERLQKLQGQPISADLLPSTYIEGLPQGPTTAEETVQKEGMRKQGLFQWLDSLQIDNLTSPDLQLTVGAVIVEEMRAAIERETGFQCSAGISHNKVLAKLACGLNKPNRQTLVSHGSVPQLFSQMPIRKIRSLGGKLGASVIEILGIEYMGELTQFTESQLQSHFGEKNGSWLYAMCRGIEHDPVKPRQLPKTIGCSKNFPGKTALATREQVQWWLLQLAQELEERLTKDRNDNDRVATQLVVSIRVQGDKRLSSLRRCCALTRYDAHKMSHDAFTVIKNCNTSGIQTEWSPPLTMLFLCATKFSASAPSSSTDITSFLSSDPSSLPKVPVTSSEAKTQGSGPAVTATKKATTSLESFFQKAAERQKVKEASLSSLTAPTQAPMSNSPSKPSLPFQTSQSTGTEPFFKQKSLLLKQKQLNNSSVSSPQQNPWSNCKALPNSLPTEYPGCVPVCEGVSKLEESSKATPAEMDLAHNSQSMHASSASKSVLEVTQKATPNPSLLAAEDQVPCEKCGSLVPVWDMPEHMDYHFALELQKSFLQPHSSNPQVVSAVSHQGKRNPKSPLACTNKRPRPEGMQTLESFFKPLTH
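Pol eta at 10 nM preincubated with compounds 15 min at room temperature; reaction started with fluorescent substrate (50 nM final) and read kinetically at 0 and 10 min.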
ALOX12 inh: inhibitors of human 12S-lipoxygenase ALOX12 | 580,000 tested, 1.1% active | Potency, µM (top dose mostly 108 µM), without a hit: at the highest dose activity change, negative = inhibition, most hits filed as inhibitors | AID 1671190 | P18054 | purified 12hLO, xylenol orange hydroperoxide absorbance; also: potency is read from the fitted curve at half-maximal effect; % is scaled to controls: 0 for no effect and ±100 for the full control effect
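Purified human 12hLO (150 nM final) in 25 mM Hepes, 0.01% Triton X-100, pH 7.0 was preincubated 15 min at room temperature with compound. Then 40 uM arachidonic acid was added, 30 min. Hydroperoxide was read by Fe-XO absorbance ratio 573/405 nm.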
PI5P4Ka inh: PI5P4K alpha (human) kinase inhibition. P48426. PI5P4Kalpha enzyme, ADP-Glo luminescence, 60 min; stronger effect = lower value. max response, %. 330,000 tested, 1.2% active. AID 652105; active = max response of -50% or lower; inconclusive = between -30% and -50%; inactive = -30% or higher; also: value at the top dose of about 77 µM; % is scaled to controls: 0 for no effect and ±100 for the full control effect
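Reactions run in 0.038 M HEPES pH 7.4, 0.28 mM EGTA, 0.1% CHAPS and 5% DMSO, with PI5P4Kalpha, substrate, compound and 5 microM ATP final, one hour at room temperature. Readout is ADP-Glo luminescence.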
POLB inh: inhibitors of human DNA polymerase beta | Pol beta primer extension/strand displacement, fluorescence kinetic | Potency, µM (series often up to 114 µM), without a hit: top-dose activity change, negative = inhibition, actives largely listed as inhibitors | 340,000 tested, 1.3% active | AID 485314; also: potency is read from the fitted curve at half-maximal effect; % is scaled to controls: 0 for no effect and ±100 for the full control effect
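Pol beta (10 nM) was preincubated with compound for 15 min at room temperature. The reaction was then started with 50 nM substrate and read immediately and after a further 10 min at room temperature.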
POLK inh: blocks human DNA polymerase kappa activity; Q9UBT6; purified Pol kappa, fluorescent DNA synthesis assay, 10 min; 400,000 tested, 0.53% active; Potency, µM (titrated, usually from 107 µM), for inactives: top-dose activity, negative = inhibition, hits mostly inhibitors; also: potency is read from the fitted curve at half-maximal effect; % is scaled to controls: 0 for no effect and ±100 for the full control effect
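Pol kappa 10 nM + cpd, 15 min RT; start w/ substrate 50 nM final; fluorescence kinetic read, 0 and 10 min. Neg ctrl: buffer, no enzyme.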
Numbers without * were called inactive; ? = inconclusive; . = no result given; [ ] = dose if it differs, or a comment. Unless noted, calls follow the shape of the dose curve; as a rule, active = well fitted inhibition curve with a large enough effect; inconclusive = small, poorly fitted or top-dose-only effect, or another doubt; inactive = no such curve, though single readings can be large or run the other way.

SMILES	POLI inh	POLH inh	ALOX12 inh	PI5P4Ka inh	POLB inh	POLK inh
NC(=O)NC(=O)COC(=O)c1ccccc1Br	.	.	-16.3%	.	.	.
O=C(N/N=C/C=C/c1ccco1)C(O)c1ccccc1 (centres undefined)	12.6µM*	50.1µM*	?	.	.	?
COc1cccc(CN(C)Cc2cc(=O)oc3c(C)c(C)ccc23)c1	-5.3%	-9.9%	0.0%	9.8	0.1%	8.3%
C/C(=N\NC(=S)NCCc1ccccc1)c1ccc(C#N)cc1	17.1%	-19.0%	0.0%	.	6.0%	1.2%
COc1ccc(N/N=C(/C#N)S(=O)(=O)C(C)(C)C)cc1	19.5%	-23.1%	?	2.2	3.7%	3.4%
CN1Cc2cccn2CC1CNC(=O)C1(S(=O)(=O)c2ccc(Cl)cc2)CC1 (centres undefined)	.	.	195.3%	.	.	.
CCc1cc(-c2n[nH]c(=S)n2-c2cccc(C)c2)cs1	23.1%	-23.3%	31.6µM*	.	-16.7%	-8.4%
COc1ccc(NC(=O)N[C@@H]2C=C[C@@H](c3c(C)nn(-c4ccc(C(C)C)cc4)c3C)C2)cc1	.	.	0.8%	.	.	.
O=C(Nc1ccc(-n2nncc2-c2ccco2)cc1)c1cc2ccccc2oc1=O	11.2µM*	89.1µM*	.	.	28.2µM*	5.62µM*
O=c1cc(CN2CCN(c3ccc(F)cc3)CC2)c2cc(Cl)c(O)cc2o1	.	.	-26.3%	.	.	.
C/C(=N/Nc1ccc(Cl)cc1)c1ccc(Br)s1	.	.	11.2µM*	.	.	.
O=C(O)c1ccc(Nc2cc(Cl)c3nonc3c2[N+](=O)[O-])cc1	8.91µM*	-8.4%	?	-24.7	-19.3%	-9.5%
CCOc1ccc(NC(=O)C(C)Oc2ccccc2Cl)c2cccnc12 (centres undefined)	.	.	1.5%	.	.	.
CCC(C)(C)NC(=O)/C(=C/c1ccccc1)c1ccccc1	.	.	5.7%	.	.	.
CCCCCCCNC(=O)CC#N	.	.	26.0%	.	.	.
CC(C)(C)c1ccc(-c2n[nH]c(=S)n2Cc2ccccc2)cc1	67.8%	-29.3%	?	0.3	13.6%	-7.8%
Cc1[nH]n(-c2ccccc2)c(=S)c1C=Nc1cccc([N+](=O)[O-])c1	22.9%	-12.1%	?	-105.1*	50.3%	-5.1%
Cc1cc(NC(=O)[C@@H]2CCCN2S(=O)(=O)c2ccc3c(c2)OCO3)no1	.	.	-17.0%	.	.	.
COc1cc(-c2ccc(N=Nc3ccc4c(S(=O)(=O)O)cc(S(=O)(=O)O)c(N)c4c3O)c(OC)c2)ccc1N=Nc1ccc2c(S(=O)(=O)O)cc(S(=O)(=O)O)c(N)c2c1O	.	.	?	.	.	0.251µM*
COc1cc(/C=C2\SC(=S)N(C(C(=O)O)c3ccccc3)C2=O)ccc1O (centres undefined)	28.2µM*	?	-24.4%	-18.8	?	-35.0%
OCC1(Cc2ccc(Cl)cc2)CCN(CCCc2ccccc2)CC1	43.5%	-6.0%	3.16µM*	19.8	-2.3%	-1.3%
Cn1c(NC(=O)c2ccc(F)cc2)nc2ccccc21	89.1µM*	-16.6%	25.1%	-3.8	4.5%	-14.0%
O=C(Nc1cccnc1)C1CCC1	.	.	-1.2%	.	.	.
O=C(Nc1ccc[nH]c1=O)c1cc[n+]([O-])cc1	.	.	10.3%	.	.	.
Fc1ccc(CSc2nnc(-c3cccnc3)o2)cc1Br	.	.	-9.9%	.	.	.
SMILES	POLI inh	POLH inh	ALOX12 inh	PI5P4Ka inh	POLB inh	POLK inh
CNC(=O)COc1ccc(Nc2nnc(-c3ccc(C)c(S(N)(=O)=O)c3)c3ccccc23)cc1	125.6%	39.8µM*	0.0%	12.2	2.8%	-9.4%
COc1cc(/C=C(\CC(=O)O)c2nc3ccccc3s2)cc(OC)c1O	39.6%	-18.1%	35.5µM*	-1.6	0.8%	-9.7%
COc1ccc(CCn2c(=N)c(C(=O)NCc3ccco3)cc3c(=O)n4ccccc4nc32)cc1OC	15.8µM*	44.7µM*	4.4%	-1.8	.	?
Cc1cc(C)c2c(c1)C1C=CCC1C(c1ccc(S(=O)(=O)N3CCOCC3)cc1)N2 (centres undefined)	-3.4%	-4.7%	9.6%	.	14.4%	0.0%
CC(C)n1c(=O)c2c(O)cc(=O)oc2c2ccccc21	?	-28.6%	?	.	17.8µM*	?
Cc1ccc2[nH]c(=O)c(CN(Cc3ccco3)Cc3nnnn3Cc3ccccc3)cc2c1	-14.2%	.	.	.	.	-3.7%
NC(=O)c1ccc(NC(=O)COC(=O)c2c3c(nc4ccccc24)/C(=C\c2cccs2)CCC3)cc1	-23.7%	-1.1%	-18.9%	-0.2	7.9%	-4.5%
CCCCOc1ccc(C(=O)N/N=C/c2ccc(OCCN3CCCCC3)c(OC)c2)cc1	?	?	-26.6%	10.8	15.8µM*	?
Cc1sc(-n2c(C)cc(/C=N/n3cnnc3)c2C)c(C#N)c1C	-13.5%[58.9 µM]	-7.2%	25.6%	.	-20.3%	-8.8%
O=C(Nc1cccc(Br)c1)c1ccc2nc(N3C(=O)CCC3=O)sc2c1	7.7%	?	-12.7%	-58.4*	2.0%	-1.0%
C#CCOCCOCCOCCNc1nc(N2CCN(C(=O)[C@H](CCCN=C(N)N)n3cc(C(N)[C@H](C)CC)nn3)CC2)nc(N2CCN(C(=O)[C@H](CCCN=C(N)N)n3cc(C(N)[C@@H](C)CC)nn3)CC2)n1 (some centres undefined)	?	-5.0%	.	-60.9*	.	4.2%
Nc1cccc2[nH]c(C(F)(F)F)nc12	39.8µM*	79.4µM*	?	?	?	?
CSc1cccc(NC(=S)NN/C(=N/S(=O)(=O)c2ccccc2)N2CCCC2)c1	.	.	44.7µM*	.	.	.
COc1ccc2ccccc2c1/C=N/Nc1ccc(Cl)c(C(=O)O)c1	?	44.7µM*	?	-28.1	4.3%	?
Cc1ccc2c(c1)C1(C(=O)N2)C(C#N)=C(N)N(c2ccc(C(F)(F)F)cc2)C2=C1C(=O)CCC2 (centres undefined)	.	.	24.4%	.	.	.
COc1ccc(CCNC(=O)c2cc3c(=O)n4ccccc4nc3n(C3CCCCC3)c2=N)cc1OC	-13.8%	-23.4%	-25.0%	-0.5	25.1µM*	-6.8%
O=C(NCc1ccc(F)cc1)N1CCC(OCCOc2ccc(F)cc2)CC1	.	.	18.7%	.	.	.
COc1ccc(CCNC(=S)Nc2ccc(OC)cc2)cc1	-8.2%	-19.4%	?	-7.3	19.4%	8.6%[60.1 µM]
Cn1cc(C2=C(c3cn(CCCSC(=N)N)c4ccccc34)C(=O)NC2=O)c2ccccc21	89.1µM*	.	?	.	.	3.9%[60.1 µM]
COc1ccc(CCC(=O)O)cc1Br	.	.	-14.6%	.	.	.
COc1ccc(C(=O)COC(=O)c2ccc3c(c2)OCO3)c(OC)c1	79.4µM*	?	?	?	.	?
O=C1COc2ccc(-c3csc(Nc4cccc(Br)c4)n3)cc2N1	.	.	-7.9%	.	.	.
c1ccc(-c2noc(-c3ccccc3OC3CNC3)n2)cc1	.	.	60.1%	.	.	.
O=C(NC[C@H]1Cn2c(-c3cccc(Cl)c3)cnc2CO1)Nc1ccccc1	.	.	0.5%[176 µM]	.	.	.
S=c1[nH]nc(COc2ccc3ccccc3c2)o1	4.3%	-13.1%	39.8µM*	?	24.0%	-6.1%
Cc1cc(C)c2nc3sc(=Cc4ccc(-c5ccccc5C(=O)O)o4)c(=O)n3c2c1	.	.	-104.9%	?	.	.
O=C(COC(=O)c1ccsc1)c1ccc2c(c1)OCCCO2	.	.	-39.0%	.	.	.
COc1ccc(S(=O)(=O)CC(=O)c2cc3cccc(C)c3oc2=O)cc1	?	50.1µM*	.	?	?	-25.5%
Fc1ccc(N=c2ssnc2Cl)c(F)c1	?	-17.3%	7.08µM*	-62.4*	-4.4%	-4.0%
